hgDAF-12 ag: activates the H. glycines DAF-12 receptor ligand-binding domain | HEK293 GAL4-hgDAF12 UAS-luciferase reporter, agonist luminescence; normalized to butyrate control | activation, % at 6.8 µM | hit rate 1.8% among 370,000;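 active = activation above a cutoff set at the mean of all screened compounds plus 3 SD, cut at about 10% in these data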;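 note: 0% = DMSO wells and 100% = sodium butyrate wells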
Wnt bcat act: activators of Wnt/beta-catenin signaling; Wnt/beta-catenin reporter cell assay, activator, plate reader; activation, % at 9.35 µM; hit rate 1.2% among 300,000; AID 743398; in the data active = activation above about 30%, passing the limit was not always enough; inconclusive = no clear call, values can overlap the other calls;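 note: 0% = neutral control wells and 100% = positive control wells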
hcDAF-12 act: activators of H. contortus DAF-12 nuclear receptor | activation, % at 6.8 µM | hit rate 1.4% among 370,000 | HEK293 hcDAF-12 lit1-tk-luc reporter, luminescence; 0% DMSO, 100% Δ7-dafachronic acid;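 active = activation above the mean of all tested compounds plus 3 SD, cut at about 5.5% in these data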;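 note: 100% = response to 3 µM Δ7-dafachronic acid high control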
ssDAF12 agonist: activates DAF-12 receptor from parasite S. stercoralis; HEK293 ssDAF-12/GRIP1 lit1-tk-luc reporter, luminescence; % of 3 µM dafachronic acid response; activation, % at 6.8 µM; hit rate 1% among 370,000;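 active = activation above the mean over all tested compounds plus 3 SD, cut at about 0.9% in these data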;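 note: 0% = DMSO-only wells and 100% = 3 µM delta7-dafachronic acid wells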
DAX1 StAR inh: inhibitors of DAX1 repression of SF-1 activated StAR promoter. HEK293T StAR-luciferase reporter, SF-1/DAX-1 repression relief. inhibition, % at 6.8 µM. hit rate 1.1% among 370,000;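 active = inhibition above the mean over all tested compounds plus 3 SD, cut at about 3.6% in these data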;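 note: 0% = DAX-1 cells with DMSO and 100% = cells lacking DAX-1 with DMSO; higher inhibition means more luminescence from relief of DAX-1 repression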
esBAF inh: inhibitors of esBAF chromatin remodeling in mouse ES cells. hit rate 2% among 350,000. reporter increase, % at 12.5 µM. Bmi1-luciferase knock-in reporter, 24 h; 100% = twice the neutral-well signal; in the data active = activation above about 40%; inconclusive = no clear call, values can overlap the other calls;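 note: 0% = median of the plate's neutral control wells and 100% = double that signal; a rise in the Bmi1 reporter signal indicates esBAF inhibition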
The depositor's hits bear a star; ? = inconclusive; nt = no result given. A selection: hits, their analogues and other compounds. The true share with any hit is near 4.2%.

SMILES	hgDAF-12 ag	Wnt bcat act	hcDAF-12 act	ssDAF12 agonist	DAX1 StAR inh	esBAF inh
CC(=O)c1ccc(Nc2ncnc3c2oc2ccccc23)cc1	9.7	nt	2.5	1.0*	1.2	64.7*
Cc1ccc(-c2n[nH]c(Cc3ccccc3)n2)cc1	7.2	0.3	2.6	-0.5	0.7	53.8*
CN(Cc1cn(C)c2ccccc12)C(=S)Nc1cc(F)cc(F)c1	1.9	-0.6	4.3	1.2*	0.1	nt
O=C(NCCc1c[nH]c2ccccc12)c1ccccc1	7.2	-1.1	2.2	-0.8	0.0	30.3
CCC(Oc1ccccc1)C(=O)Nc1nc2ccccc2[nH]1 (stereo not given)	0.8	6.6	-0.5	-0.7	0.2	52.9*
O=c1oc(CCCO)cc2ccc(C#CC3(O)CCCCC3)cc12	-1.0	19.7	-1.6	-0.9	0.2	-32.7
Clc1ccc(Cl)c(-c2nn3c(COc4ccccc4)nnc3s2)c1	-0.2	13.7	2.0	1.4*	0.1	4.9
CCn1c(C)cc(/C=C2/NC(=O)N(c3ccccc3)C2=O)c1C	-5.6	-3.7	-1.4	-2.1	-0.1	nt
CCOc1ccc(NC(=O)NC2CC(=O)N(c3ccc(OC)cc3)C2)cc1 (stereo not given)	-1.2	41.8*	-1.1	-1.3	-0.4	-5.2
CCC(C)CCN1C(Nc2ccccc2)=NC[C@@H]1CC(C)C (stereo not given in full)	2.5	-2.8	-0.5	-0.7	0.1	-10.3
C[C@@H]1CCCCO[C@@H](CN(C)S(=O)(=O)c2ccc(F)cc2)[C@@H](C)CN([C@@H](C)CO)C(=O)c2cc(NC(=O)Cc3ccccc3)ccc2O1	nt	nt	nt	nt	nt	15.0
CO[C@H]1CN(C)C(=O)c2ccc(NC(=O)C3CC3)cc2OC[C@H](C)N(CC2CC2)C[C@H]1C	nt	nt	nt	nt	nt	1.2
CNC[C@H]1OCCCC[C@@H](C)Oc2ccc(NC(=O)C3CCCCC3)cc2C(=O)N([C@H](C)CO)C[C@H]1C	nt	nt	nt	nt	nt	-2.0
CN(CC(=O)Nc1cccc(F)c1)C(=O)c1sc2ccccc2c1Cl	6.1	-5.1	1.1	-1.5	3.5	61.5*
COc1ccccc1-c1cc(-c2cc(Cl)ccc2O)n[nH]1	2.6	nt	1.9	-1.4	-0.3	nt
CCc1ccc2c(COC(=O)c3n[nH]c4ccccc34)cc(=O)oc2c1	4.9	nt	3.1	0.3	0.6	77.3*
O=c1c2ccccc2sn1-c1ccc(S(=O)(=O)N2CCCCC2)cc1	2.0	nt	0.3	1.1*	0.3	-3.8
O=C(Nc1ccccc1C(F)(F)F)c1cc(-c2cccc(O)c2)on1	3.5	nt	-0.5	-0.8	1.1	31.4
COc1ccccc1-c1cc(C(=O)Nc2cccnc2Cl)no1	-1.1	1.8	-1.5	-1.3	-0.3	7.4
CN1CCN(C(=S)NCCc2ccccc2)CC1	12.9*	2.1	1.7	-0.5	-0.1	34.8
Cc1cccc(N2CCN(C(=O)CNC(=O)C3CCCCC3)CC2)c1C	-3.7	2.9	-2.1	-1.6	-4.9	?
O=C(C[C@@H]1CC[C@@H]2[C@H](COC[C@@H](O)CN2Cc2ccc(F)cc2)O1)N1CCc2ccccc2C1	nt	nt	nt	nt	nt	0.9
S=C(Nc1ccccc1)Nc1ccccc1-n1cccc1	0.4	0.3	5.7*	0.5	0.0	3.1
COc1ccc(S(=O)(=O)Nc2cccc3c2O[C@@H](CN(C)Cc2ccc(-c4ccccc4)cc2)[C@@H](C)CN([C@H](C)CO)C3=O)cc1	nt	nt	nt	nt	nt	8.6
O=C(Nc1nc2ccccc2[nH]1)c1ccc(OC(F)F)cc1	11.0*	17.8	2.7	-0.3	0.6	-63.0
SMILES	hgDAF-12 ag	Wnt bcat act	hcDAF-12 act	ssDAF12 agonist	DAX1 StAR inh	esBAF inh
CCCC#Cc1cnc2c(c1)C(=O)N([C@@H](C)CO)C[C@@H](C)[C@@H](CN(C)C(=O)c1cnccn1)O2	nt	nt	nt	nt	nt	0.6
O=C(COc1ccccc1)Nc1ccc(-c2nnc(-c3ccco3)o2)cc1	8.8	nt	6.3*	0.0	0.8	34.9
CC(=O)c1ccc(OCc2cc(C(=O)NC(C)CCn3cccn3)no2)cc1 (stereo not given)	6.9	14.2	0.8	-0.3	2.2	70.6*
O=C(COC(=O)c1ccccc1O)NCCC1=CCCCC1	6.2	12.5	-1.4	-0.9	0.2	nt
CN(CC(=O)Nc1ccc(Cl)c(S(=O)(=O)N(C)C)c1)Cc1ccccc1	4.8	9.5	0.4	-0.9	0.2	65.0*
O=C(CC(Nc1ccccc1Cl)C(=O)O)c1ccccc1 (stereo not given)	5.3	-2.3	2.0	-1.2	-0.8	nt
CC(NC1CCN(Cc2ccccc2)CC1)c1ccc(F)cc1 (stereo not given)	-1.6	-0.9	-2.3	1.1*	-0.8	2.5
CCOC(=O)c1ccc(Nc2ncnc3ccccc23)cc1	-0.7	4.9	-0.6	-1.2	0.5	14.6
COCC#Cc1ccc2c(c1)O[C@H](CN(C)C(=O)Nc1ccc(OC)cc1)[C@H](C)CN([C@H](C)CO)S2(=O)=O	nt	nt	nt	nt	nt	-1.8
N#Cc1c(/N=C/c2ccc(-c3ccc(C(=O)O)c(Cl)c3)o2)sc2c1CCCC2	-3.5	0.4	1.1	-1.6	-3.2	10.3
Cc1ccc(-c2nc(N)s[n+]2-c2ccccc2)cc1	2.8	53.5*	0.3	-0.1	-0.5	nt
CC(=O)Oc1ccc(Oc2ccc(-c3noc(C)n3)cc2)cc1	-1.0	48.1*	0.9	-1.5	-1.6	20.4
C[C@@H]1CN([C@@H](C)CO)C(=O)c2cccc(NS(=O)(=O)c3ccc(Cl)cc3)c2O[C@@H]1CN(C)C(=O)NC1CCCCC1	nt	nt	nt	nt	nt	12.8
COCC(=O)N1CC[C@@H]2[C@H]1c1cc(C#Cc3ccccc3)ccc1N[C@@H]2CO	nt	nt	nt	nt	nt	12.0
COc1ccc(NC(=O)Nc2ccc3c(c2)C(=O)N([C@@H](C)CO)C[C@@H](C)[C@H](CN(C)C(=O)Nc2ccc(C(F)(F)F)cc2)OCCCC[C@H](C)O3)cc1	nt	nt	nt	nt	nt	-0.6
O=c1c2c3c(sc2nc2n1CCCC2)CCCC3	3.4	nt	-0.4	-0.2	0.3	47.5*
CN1C(=O)S/C(=C/c2ccc(OCc3cccc(C(=O)O)c3)cc2)C1=O	3.5	44.7*	1.0	-0.8	0.5	-25.2
CCC(=O)Nc1ccc2oc(-c3ccccc3Br)nc2c1	11.0*	nt	1.8	-0.3	3.1	58.7*
C[C@@H]1CN([C@@H](C)CO)C(=O)c2cc(NS(=O)(=O)c3cccs3)ccc2O[C@H]1CN(C)C(=O)Nc1ccc(C(F)(F)F)cc1	nt	nt	nt	nt	nt	-0.6
Oc1ccccc1C1=Nc2nc3ccccc3n2C(c2ccccc2)C1 (stereo not given)	13.1*	nt	4.4	0.8	1.7	48.8*
CCNC(=O)C1CCCN(Cc2ccc(OCc3ccccc3)cc2)CC1 (stereo not given)	3.9	nt	1.1	-1.6	-0.3	4.7
O=c1c2c(nc3n1CCCCC3)sc1c(O)c(Br)ccc12	5.9	11.0	4.0	-0.1	4.4*	-24.0
COc1cccc2sc(Nc3nnc(-c4cccs4)o3)nc12	5.6	59.3*	3.8	0.1	0.2	-14.1
